Source: PubChem BioAssay
hNpr1 antagonist = antagonists of human natriuretic peptide receptor Npr1; P16066; HEK293 hNpr1 GloSensor cGMP, ANP-stimulated luminescence; Potency, µM (series often up to 46.3 µM), for the others: at the highest dose activity change, negative = inhibition, hits mostly inhibitors; 76,000 compounds, 1.6% hits; AID 1347048; calls by dose curve; further: on the % scale 0 is the no-effect control and ±100 the full control effect; nearly all actives have a fitted effect of over 60% in size
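Compound pre-incubated 30 min at room temperature on GloSensor-loaded HEK293 cells stably carrying hNpr1 and the pGS-40F cGMP biosensor. Stimulation uses hNppA at 0.1 nM final; luminescence is taken at baseline and 20 min post-agonist.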
NIH3T3 tox = NIH 3T3 cell cytotoxicity; Potency, µM (doses to about 96.7 µM), inactives show at the highest dose activity change, negative = cytotoxicity, most hits filed as inhibitors; NIH 3T3 viability, CellTiter-Glo ATP luminescence, 48-72 h; AID 1345082; 94,000 compounds, 4.3% hits; further: on the % scale 0 is the no-effect control and ±100 the full control effect; nearly all actives have a fitted effect of over 55% in size
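Viability of NIH 3T3 cells after 48 or 72 hr compound treatment at 37 °C was assessed by CellTiter-Glo, with luminescence imaged following a 10 min room-temperature step.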
FLuc inh = inhibitors of firefly (Photinus pyralis) luciferase | P08659 | purified P. pyralis luciferase, luminescence, biochemical | Potency, µM (series often up to 115 µM), actives largely listed as inhibitors | 76,000 compounds, 2.5% hits | AID 1347043; further: on the % scale 0 is the no-effect control and ±100 the full control effect; nearly all actives have a fitted effect of over 65% in size
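Inhibitors were tested against purified firefly luciferase in a biochemical, low-substrate format (both substrates at 10uM) and luminescence measured with a CCD imager.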
GPT2 inh = inhibitors of human GPT2 alanine aminotransferase. Q8TD30. Recombinant GPT2, coupled pyruvate oxidase/HRP Amplex Red fluorescence. Potency, µM (series often up to 57.7 µM), for inactives: top-dose activity change, negative = inhibition, actives largely listed as inhibitors. 100,000 compounds, 0.25% hits. AID 1671188; further: on the % scale 0 is the no-effect control and ±100 the full control effect; nearly all actives have a fitted effect of over 60% in size
Target sequence (Q8TD30 whole entry, looked up): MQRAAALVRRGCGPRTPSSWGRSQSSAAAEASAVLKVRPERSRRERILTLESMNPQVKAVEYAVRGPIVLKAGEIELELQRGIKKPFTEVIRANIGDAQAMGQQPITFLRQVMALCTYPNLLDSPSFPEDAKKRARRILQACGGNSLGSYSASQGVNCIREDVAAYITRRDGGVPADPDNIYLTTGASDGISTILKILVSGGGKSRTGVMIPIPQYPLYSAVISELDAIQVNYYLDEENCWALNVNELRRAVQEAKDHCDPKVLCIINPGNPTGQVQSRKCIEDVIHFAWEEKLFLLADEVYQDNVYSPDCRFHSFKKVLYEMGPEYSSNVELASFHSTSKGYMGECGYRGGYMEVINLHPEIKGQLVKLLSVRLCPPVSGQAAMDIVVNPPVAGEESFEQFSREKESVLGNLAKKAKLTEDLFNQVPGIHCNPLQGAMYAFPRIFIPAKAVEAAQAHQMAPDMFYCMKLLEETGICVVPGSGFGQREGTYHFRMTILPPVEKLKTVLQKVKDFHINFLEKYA
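Inhibition is scored from Amplex Red fluorescence generated when pyruvate oxidase and HRP act on pyruvate released by GPT2. Reactions contain 10ng/uL enzyme, 250uM a-KG and 2mM L-alanine and run 30 min at room temperature.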
HEK293 tox = kills HEK 293 cells; HEK 293 viability, ATP luminescence (CellTiter-Glo), 48-72 h; Potency, µM (highest dose often 115 µM), without a hit: at the top dose activity change, negative = cytotoxicity, actives largely listed as inhibitors; 94,000 compounds, 6.6% hits; AID 1345083; further: on the % scale 0 is the no-effect control and ±100 the full control effect; nearly all actives have a fitted effect of over 60% in size
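Luminescence from cellular ATP, measured with CellTiter-Glo, indicates HEK 293 viability. Cells plated at 250 cells/well are treated with compound for 48 or 72 hr at 37 degree Celsius before reagent addition.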
NPR1 antag cnf = confirmation of human Npr1 natriuretic peptide receptor antagonists; shares compounds with hNpr1 antagonist; HEK293 hNpr1 cGMP GloSensor luminescence, ANP-stimulated; Potency, µM (highest dose often 57.6 µM), inactives show top-dose activity change, negative = inhibition, usual class: inhibitors; 1,400 compounds, 76% hits; calls by dose curve; further: nearly all actives have a fitted effect of over 70% in size
NPR2 antag = antagonizes human Npr2, subtype selectivity check; shares compounds with hNpr1 antagonist; HEK293 hNpr2 GloSensor cGMP luminescence, CNP-stimulated; Potency, µM (highest dose often 57.6 µM), without a hit: at the top dose activity change, negative = inhibition, hits mostly inhibitors; 1,400 compounds, 67% hits; calls by dose curve; further: nearly all actives have a fitted effect of over 70% in size
FLuc counter = FLuc enzyme inhibition, Npr1 counter-screen | shares compounds with hNpr1 antagonist | purified FLuc enzyme, luminescence, Km substrate | Potency, µM (highest dose often 57.6 µM), inactives show top-dose activity change, negative = inhibition, hits mostly inhibitors | 1,400 compounds, 0.7% hits | AID 1347047; further: 0% is about no effect
GloSensor cGMP = counter-screen for Npr1 antagonists: GloSensor control cell line. shares compounds with hNpr1 antagonist. HEK293 GloSensor cGMP, SNP-stimulated, luminescence. Potency, µM (top dose mostly 57.6 µM), for inactives: at the highest dose activity change, negative = inhibition, most hits filed as inhibitors. 1,400 compounds, 69% hits; calls by dose curve; further: on the % scale 0 is the no-effect control and ±100 the full control effect; nearly all actives have a fitted effect of over 70% in size
The depositor's hits bear a star; i = inactive; ? = inconclusive; / = no result given; [ ] = dose if it differs, or a comment. In the library only some 10% were active in any assay of this set; here they are far more common. Unless noted, the call rests on the fitted dose curve; in most records, active means well fitted curve in the direction sought with a large enough effect; inconclusive means small, poorly fitted or top-dose-only effect, or another doubt; inactive means no such curve, though single readings can be large; an effect the other way counts as inactive or inconclusive. Potency means the concentration at half of the fitted maximal effect.

SMILES	hNpr1 antagonist	NIH3T3 tox	FLuc inh	GPT2 inh	HEK293 tox	NPR1 antag cnf	NPR2 antag	FLuc counter	GloSensor cGMP
COc1cc(NC2=N[C@H]3[C@@H](O)[C@H](O)C[C@H](C(=O)N(C)Cc4ccccc4)[C@H]3S2)cc(OC)c1	-18.2%	-1.3%	i	-10.6%	0.1%	/	/	/	/
Cc1n[nH]c(C)c1Cc1ccc(C(=O)N2CCC(CCOc3ccc(F)cc3)C2)o1 (centres undefined)	15.8µM*	35.5µM*	i	i	22.4µM*	24.3µM*	24.3µM*	6.6%	21.7µM*
O=C(NC1CCC1)[C@@H]1CCCN1c1ccnc2ccnn12	/	?	/	/	-27.6%[172 µM]	/	/	/	/
CCOC(=O)C1=CN(CC(=O)NCc2ccc(Cl)cc2)S(=O)(=O)N=C1C	-1.7%	-20.2%	i	i	?	/	/	/	/
O=C(NCc1cccc(F)c1)c1nc2c(o1)CCN(Cc1cccc(Cl)c1)CC2	?	?	i	-12.1%[88.5 µM]	?	/	/	/	/
O=C(c1ccnc(-c2ccncc2)c1)N1CCCC1	-6.2%	-3.1%	i	2.0%	0.5%	/	/	/	/
CCCN1CCc2[nH]cnc2C12CCN(C(=O)c1cnn3ccccc13)CC2	0.1%	i	i	4.4%	i	/	/	/	/
COc1ccc(-c2nccn3cc(C(=O)NCc4cccnc4)nc23)cc1	11.2µM*	?	i	0.7%	-28.9%	24.3µM*	19.3µM*	1.3%	3.7%
N#Cc1ccc(CN2CCc3nc(C(=O)NCc4cccc(F)c4)oc3CC2)cc1	?	?	i	0.5%[88.5 µM]	?	39.6µM*	?	2.5%[86.2 µM]	31.4µM*
O=C(N1CCCN(c2cc(-c3ccc(Cl)cc3)[nH]n2)CC1)C1(c2ccccc2)CC1	?	35.5µM*	i	?	39.8µM*	19.3µM*	19.3µM*	4.1%	17.2µM*
O=C(c1ccc(Cl)cc1Cl)N1CCN(c2cc(-c3ccccc3)[nH]n2)CC1	10µM*	31.6µM*	i	i	20µM*	13.7µM*	19.3µM*	1.0%	13.7µM*
COc1ccc(-c2nc(C)nc3c2CN(C(=O)C(C)(C)C)CC3)cc1	/	-21.9%[138 µM]	/	0.1%[88.5 µM]	-22.8%[172 µM]	/	/	/	/
COc1ccc(C2Cn3nnc(C(=O)N4CCN(C(=O)Cc5ccc(Cl)cc5)CC4)c3CO2)cc1 (centres undefined)	?	-19.0%	i	i	-19.9%	19.3µM*	?	2.3%	21.7µM*
Cc1nccn1CCC(NC(=O)c1cn(CCN)nn1)c1ccccc1 (centres undefined)	0.6%	i	i	-7.6%	i	/	/	/	/
CN1C[C@@H](NC(=O)CC(C)(C)C)C[C@H]1c1nc(-c2ccc3c(c2)OCO3)no1	25.1µM*	?	i	-7.6%[88.5 µM]	?	?	?	-2.6%[86.2 µM]	39.6µM*
COc1cccc(CN(Cc2ccccc2)[C@H]2C[C@H]3CCOC[C@@]3(c3ccccc3)C2)c1	/	-21.5%	/	/	?	/	/	/	/
CN(Cc1cn(-c2ccccc2)nn1)Cc1cnc2ccccn12	?	?	i	3.1%	?	/	/	/	/
COc1ccc(-c2nccn3cc(C(=O)NCCc4cccnc4)nc23)cc1	-0.2%	-21.3%	i	3.6%	-14.3%	/	/	/	/
CCc1cnc(N2CCC(Oc3cnc4c(ccn4CCN[S+](C)(=O)[O-])c3)CC2)nc1	6.31µM*	?	i	2.1%	?	6.85µM*	9.68µM*	1.6%	6.85µM*
O=C(NCc1ccccc1)c1nc2c(o1)CCN(Cc1ccc(F)cc1F)CC2	25.1µM*	70.8µM*	i	-0.9%[88.5 µM]	100µM*	39.6µM*	35.3µM*	1.1%[86.2 µM]	39.6µM*
CCOc1ccc(CC(=O)N2CCC(Cc3nc(-c4ccccc4)no3)CC2)cc1	15.8µM*	?	i	i	22.4µM*	13.7µM*	17.2µM*	9.1%	12.2µM*
O=C(Nc1ccccc1)N1CCN(Cc2ccccc2-c2cccnc2)CC1	/	?	/	i	?	/	/	/	/
O=C1N(C2CCCCC2)C[C@H]2CN(Cc3ccc(C(F)(F)F)cc3)CCN12	12.6µM*	?	i	i	?	15.7µM*	19.8µM*	-14.2%[86.2 µM]	15.7µM*
CCNC(=O)N1CC(Oc2ccc(-c3nc(C)no3)cc2)C1	-18.4%	-25.0%	i	i	?	/	/	/	/
O=[S+]1([O-])NC2(CCN(Cc3ccc(OC(F)(F)F)cc3)C2)CNc2ccccc21 (centres undefined)	?	?	i	i	50.1µM*	9.68µM*	12.2µM*	0.3%	10.9µM*
SMILES	hNpr1 antagonist	NIH3T3 tox	FLuc inh	GPT2 inh	HEK293 tox	NPR1 antag cnf	NPR2 antag	FLuc counter	GloSensor cGMP
COc1ccccc1C(=O)N1CCC(Cc2nc(-c3ccc(F)cc3)no2)CC1	6.31µM*	?	i	-3.5%	?	9.68µM*	12.2µM*	-0.3%	10.9µM*
N#CCCN1C[C@H]2COc3ccccc3[C@H]2N(C(=O)c2ccc(F)cc2)CCC1=O	/	?	/	/	-18.5%	/	/	/	/
COC(=O)CNC(=O)c1nc(-c2ccc(Cl)nc2)c2ccccn12	/	?	/	-6.6%	3.0%	/	/	/	/
Cc1ccc(CN2CCc3nc(C(=O)Nc4ccc(Cl)cc4)oc3CC2)cc1	14.1µM*	?	i	2.7%[88.5 µM]	?	11.1µM*	9.94µM*	0.4%[86.2 µM]	14µM*
O=C(c1ccc(-c2cncnc2)cc1)N1CCC(C(=O)N2CCCCC2)CC1	/	-13.0%	/	4.6%	-4.6%	/	/	/	/
O=C(Nc1ccc(Cl)cc1)c1nc2c(o1)CCN(Cc1ccc3c(c1)CCO3)CC2	5.01µM*	?	i	?	?	6.27µM*	11.1µM*	1.6%[86.2 µM]	8.86µM*
Cc1ccccc1-c1cnc2[nH]cc(CC(=O)NC3CC3)c2c1	14.1µM*	?	i	-3.6%[88.5 µM]	?	12.5µM*	17.7µM*	12.7%[86.2 µM]	12.5µM*
Cc1ccc(C(=O)N2CCC3(CC2)CC(N(Cc2ccccc2)C2CC2)CCO3)cc1F (centres undefined)	11.2µM*	?	i	i	44.7µM*	24.3µM*	?	-3.0%	27.3µM*
